The supplement of paper PMC10981050
Values joined by “and” are separate entries in the source; they are usually repeats but may differ in a detail not shown here. Identical values can stand only once. Counter-ions that a name gives are not always drawn.

Experiments:
Assay in all cases: cell viability relative to vehicle control; higher = less cytotoxic
Conditions in all cases: 10 µM
[1] = test system: K562
Method in brief: (§1)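 Each screen used CRISPR-edited mutant and wild-type clones from four leukaemia lines. Compounds were acoustically dispensed at a single 10 µM dose, and CellTiter-Glo luminescence was read after 48 h with the supernatant first removed. Viability was analysed in Genedata Screener and given as percent of the on-plate vehicle control.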

[2] = test system: MARIMO
Method in brief: as §1

[3] = test system: MOLM14
Method in brief: as §1

[4] = test system: OCI-AML2
Method in brief: as §1

SMILES	cell viability ([1]; SRSF2 genotype: SRSF2 P95H/wt)	cell viability ([1]; SRSF2 genotype: SRSF2 wt/wt)	cell viability ([2]; SRSF2 genotype: SRSF2 P95H/wt)	cell viability ([2]; SRSF2 genotype: SRSF2 wt/wt)	cell viability ([3]; SRSF2 genotype: SRSF2 P95H/wt)	cell viability ([3]; SRSF2 genotype: SRSF2 wt/wt)	cell viability ([4]; SRSF2 genotype: P95H/wt)	cell viability ([4]; SRSF2 genotype: wt/wt)
CCN(CC)c1ccc2cc(-c3nc4ccccc4s3)c(=O)oc2c1 [Coumarin 6]	106% and 105%	102%	106%	112%	108%	107%	101%	108%
CCCNS(=O)(=O)Nc1ncnc(OCCOc2ncc(Br)cn2)c1-c1ccc(Br)cc1 [Macitentan]	104% and 105%	96.8%	100%	118%	103%	110%	102%	110%
O=C(/C=C/c1ccc(O)c2c1[C@H](C(=O)O)[C@@H](c1ccc(O)c(O)c1)O2)O[C@H](Cc1ccc(O)c(O)c1)C(=O)O [Lithospermic acid]	96.8% and 101%	96%	97.9%	88.7%	104%	99.9%	88.6%	97.6%
OC(CC1c2ccccc2-c2cncn21)C1CCCCC1 (centres undefined)	85.4% and 94.1%	97.5%	80%	93.1%	90.6%	93.5%	89.8%	99.7%
Cc1cc(NS(=O)(=O)c2ccc(N)cc2)nc(C)n1 [sulfaisodimidine]	103%	112%	106%	101%	106%	106%	112%	102%
COC(=O)C1=CO[C@@H](O[C@@H]2O[C@H](CO)[C@@H](O)[C@H](O)[C@H]2O)[C@@H]2[C@@]3(C)O[C@H]3[C@@H](O)[C@]12O [Sesamoside]	101% and 102%	104%	102%	98.4%	109%	105%	104%	107%
OC[C@H]1O[C@H](OCC2O[C@@H](O)[C@H](O)[C@@H](O)[C@@H]2O)[C@H](O)[C@@H](O)[C@H]1O (some centres undefined) [Melibiose]	108% and 104%	106%	105%	110%	101%	108%	98.5%	103%
CCc1nc(N)nc(N)c1-c1ccc(Cl)cc1 [Pyrimethamine]	73.7% and 96.8%	36.4%	95.2%	99.7%	102%	92.3%	107%	102%
C[C@H]1COC2(CCN(c3nc(=O)c4cc(C(F)(F)F)cc([N+](=O)[O-])c4s3)CC2)O1 (racemic) [BTZ043 racemate]	88.3% and 84.3%	84.1%	82.4%	86.7%	87%	85.3%	91.7%	86.9%
Cc1ccc(S(=O)(=O)c2ccc([N+](=O)[O-])o2)cc1	0.16% and 0.25%	0.18%	0.21%	0.25%	0.19%	0.2%	0.21%	0.26%
CC(C)(CNC(=O)c1cccc(-c2noc(C(F)(F)F)n2)c1)c1coc(-c2ccccc2)n1	89.2% and 87.4%	94.5%	82.1%	82.6%	91%	96%	52.5%	67.2%
O=c1cc(-c2ccc(O)c(O)c2)oc2cc(O)cc(O)c12 [Luteolin]	90.8% and 84.6%	85.5%	65.7%	82.6%	53%	57%	67.3%	58.9%
COc1nc2ccc(Br)cc2cc1[C@@H](c1ccccc1)[C@@](O)(CCN(C)C)c1cccc2ccccc12 [Bedaquiline fumarate]	55% and 58.7%	74.9%	63.9%	55.5%	41.6%	54.7%	24.1%	21.3%
COc1cc(O)c2c(=O)cc(-c3ccc(O)c(O)c3)oc2c1 [Hydroxygenkwanin]	85.2% and 89.8%	88.9%	45.7%	69.4%	57.5%	58.8%	58.3%	56.4%
CNC(=O)c1ccccc1Sc1ccc2c(/C=C/c3ccccn3)n[nH]c2c1 [Axitinib]	8.75% and 13.3%	14%	57%	65.2%	29.5%	15.3%	36.9%	34%
C[C@]12CC[C@@H]3c4ccc(O)cc4CC[C@H]3[C@@H]1CC[C@@H]2O [Estradiol]	97% and 94.8%	93.8%	93.2%	90.2%	95.3%	98.6%	101%	111%
COc1cc2oc(-c3ccccc3)cc(=O)c2c(OC)c1OC [5,6,7-Trimethoxyflavone]	109% and 110%	107%	99.9%	96.3%	111%	110%	85.1%	87.3%

SMILES	cell viability ([1]; SRSF2 genotype: SRSF2 P95H/wt)	cell viability ([1]; SRSF2 genotype: SRSF2 wt/wt)	cell viability ([2]; SRSF2 genotype: SRSF2 P95H/wt)	cell viability ([2]; SRSF2 genotype: SRSF2 wt/wt)	cell viability ([3]; SRSF2 genotype: SRSF2 P95H/wt)	cell viability ([3]; SRSF2 genotype: SRSF2 wt/wt)	cell viability ([4]; SRSF2 genotype: P95H/wt)	cell viability ([4]; SRSF2 genotype: wt/wt)
CN(CCNc1ccnc2cc(Cl)ccc12)CCNc1ccnc2cc(Cl)ccc12	17.1% and 23.8%	18.8%	19.4%	11.8%	0.51%	0.43%	0.35%	0.6%
COc1cc2ncnc(Nc3cccc(Cl)c3F)c2cc1OC(=O)N1CCN(C)C[C@H]1C	84.8% and 93.4%	101%	104%	106%	77.9%	87.3%	89.8%	75.7%
O=C1[C@H]2CCCC[C@H]2C(=O)N1CCCCN1CCN(c2nsc3ccccc23)CC1 [Perospirone hydrochloride]	70.2% and 74%	73.6%	71.2%	82.3%	78.7%	82.5%	73.7%	75.8%
O=C1CC(c2ccc(O)cc2)Oc2cc(O)ccc21 (centres undefined) [Liquiritigenin]	99.3% and 104%	106%	116%	93.6%	99.8%	104%	121%	99.3%
C=CC(=O)Nc1ccc2ncnc(Nc3ccc(OCc4cccc(F)c4)c(Cl)c3)c2c1	25.1% and 46.8%	60%	28.4%	44.3%	12.6%	7.61%	1.91%	20.6%
COC(=O)c1ccc(O)c(O)c1 [Methyl protocatechuate]	105%	105%	90.5%	101%	101%	109%	117%	97.9%
COc1ccc([C@@H]2CC(=O)c3c(O)cc(O[C@@H]4O[C@H](CO[C@@H]5O[C@@H](C)[C@H](O)[C@@H](O)[C@H]5O)[C@@H](O)[C@H](O)[C@H]4O)cc3O2)cc1O [Hesperidin]	105% and 115%	111%	107%	109%	109%	113%	112%	97.2%
O=C(NOCCO)c1ccc2cncn2c1Nc1ccc(I)cc1F	78.1% and 89.5%	80.8%	41.2%	37%	43.5%	27%	39.1%	40.2%
Cc1ncc(CCCN(C)C)cc1Nc1ncc2c(n1)-c1ccc(C(F)(F)F)cc1NC(=S)C2	46.2% and 57.9%	54.3%	49.5%	44.5%	18.3%	8.47%	16.3%	21.1%
CNc1nc(-c2ccc3c(N)n[nH]c3c2)cc(N2C[C@@H](C(=O)NC3CCCCC3)CC[C@H]2C)n1	78.3% and 74.9%	73.5%	72.1%	72.8%	42.3%	39.5%	47.6%	40.7%
O=C(Nc1cccc(C(F)(F)F)c1)Nc1cc(S(=O)(=O)NC2CC2)ccc1-c1ccsc1	82.6% and 92.4%	80.2%	94.2%	104%	92%	94.4%	86.6%	95%
OCC1OC(Oc2ccc(O)cc2)C(O)C(O)C1O (stereo not drawn) [alpha-Arbutin]	99.8% and 105%	98.6%	104%	111%	103%	109%	98.8%	101%
C[C@H]1[C@H](C)CC[C@]2(C(=O)O)CC[C@]3(C)C(=CC[C@@H]4[C@@]5(C)CC[C@H](O)C(C)(C)[C@@H]5CC[C@]43C)[C@H]12 [Ursolic acid (Malol)]	96.5% and 93.7%	90.6%	87.2%	102%	98.2%	97%	81.4%	92.8%
C[C@]1(O)C[C@@H](O)[C@@H]2C=CO[C@@H](O[C@@H]3O[C@H](CO)[C@@H](O)[C@H](O)[C@H]3O)[C@@H]21 [Leonuride]	105% and 99.7%	106%	101%	94.9%	102%	101%	102%	102%
O=c1c(O)c(-c2ccc(O)cc2)oc2cc(O)cc(O)c12 [Kaempferol]	96.1% and 106%	108%	98.1%	117%	57.4%	68%	81.7%	67.5%
Nc1[nH]cnc2ncnc1-2 [Adenine hydrochloride]	127% and 120%	105%	98.5%	111%	105%	108%	114%	118%
